# High-throughput results from PubChem.
# TGFb SMAD3 inh – inhibitors of TGF-b signaling. HepG2 CAGA-GFP TGF-b/SMAD3 reporter, GFP fluorescence, 18 h; TGF-beta stimulated, 500 pg/mL final. Potency, µM (titrated, usually from 46.1 µM), inactives show at the top dose activity, negative = inhibition, actives largely listed as inhibitors. 410,000 tested, 1.2% active; further: potency means the concentration at half of the fitted maximal effect; on the % scale 0 is the no-effect control and ±100 the full control effect; nearly all actives have a fitted effect of over 65% in size
#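 GFP signal (ex488/em500-530) from TGF-beta-stimulated HEPG2 CAGA-GFP cells, 500 pg/mL final, 18 h at 37 degrees C in DMEM plus 1% FBS, normalized to unstimulated and DMSO-stimulated controls.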
# DT40 TDP1 CPT – DT40-hTDP1 cell growth loss with CPT. chicken DT40 Tdp1-/-;hTDP1 cells + 20 nM CPT, ATP luminescence, 48 h. Potency, µM (titrated, usually from 46.2 µM), for inactives: at the highest dose activity change, negative = growth inhibition, usual class: inhibitors. 420,000 tested, 12% active; further: potency means the concentration at half of the fitted maximal effect; on the % scale 0 is the no-effect control and ±100 the full control effect; nearly all actives have a fitted effect of over 55% in size
#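 Chicken DT40 Tdp1-/- cells stably complemented with human TDP1 were seeded at 400 cells/well in medium containing 20 nM camptothecin, exposed to pin-transferred compounds, and grown at 37 °C for at least 48 hr. Viability was read as ATP luminescence.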
# S-ASM inh – inhibitors of human secretory acid sphingomyelinase; Potency, µM (top dose mostly 57.5 µM), without a hit: at the top dose activity change, negative = inhibition, most hits filed as inhibitors; placental ASM, HMU-PC fluorogenic substrate, 60 min; 340,000 tested, 0.006% active; AID 504937; further: potency means the concentration at half of the fitted maximal effect
# Target sequence (P17405 47-631 limits assumed): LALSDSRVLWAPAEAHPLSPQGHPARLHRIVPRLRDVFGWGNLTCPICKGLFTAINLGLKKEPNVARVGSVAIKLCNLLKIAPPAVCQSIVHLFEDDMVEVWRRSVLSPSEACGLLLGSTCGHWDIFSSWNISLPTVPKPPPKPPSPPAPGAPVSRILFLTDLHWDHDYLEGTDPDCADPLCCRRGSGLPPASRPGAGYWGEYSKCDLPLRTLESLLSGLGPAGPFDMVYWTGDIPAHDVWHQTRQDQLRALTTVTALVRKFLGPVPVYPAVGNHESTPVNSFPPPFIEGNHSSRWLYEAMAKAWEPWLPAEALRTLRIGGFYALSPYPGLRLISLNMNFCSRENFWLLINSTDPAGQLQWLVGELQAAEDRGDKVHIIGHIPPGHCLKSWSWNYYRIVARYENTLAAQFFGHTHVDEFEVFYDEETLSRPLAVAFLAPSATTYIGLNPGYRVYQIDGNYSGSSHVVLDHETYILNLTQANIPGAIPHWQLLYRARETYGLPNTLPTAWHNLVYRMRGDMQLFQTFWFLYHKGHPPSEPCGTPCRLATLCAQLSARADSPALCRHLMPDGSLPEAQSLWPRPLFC
#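 Fluorescence read-out (Ex 386 nm, Em 447 nm) after stopping the reaction at pH 10. Enzyme: ASM from human placenta; substrate HMU-PC0, 9 uM final; 60 min, 37 °C. Compound preincubation 10 min, ambient temperature.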
# HepG2 viability – counter-screen for TGF-b inhibitors: cytotoxicity in HepG2 cells | 410,000 tested, 0.76% active | Potency, µM (doses to about 46.1 µM), inactives show top-dose activity change, negative = cytotoxicity, most hits filed as cytotoxic | HepG2 CAGA-GFP viability, ATP luminescence, 18 h; further: potency means the concentration at half of the fitted maximal effect
#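 HepG2 CAGA-GFP cells (1000/well, DMEM with 1% FBS) received compound, then TGF-beta at 500 pg/mL final, and were incubated 18 hours at 37 degrees C. Viability was read by CellTiter-Glo luminescence. Media-only wells were set as complete cell-killing and DMSO as no toxicity.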
# IL1B secr inh – blocks inflammasome-driven IL-1 beta release | THP-1 LPS/ATP IL-1B secretion, AlphaLISA, 16 h; hits give low values | activity change, % at 57.5 µM | 360,000 tested, 4.7% active | AID 743279; in the data active means activity change below about -50%; inconclusive means mostly about -30% to -49%; further: on the % scale 0 is the no-effect control and ±100 the full control effect
#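 Secreted IL-1B measured by AlphaLISA bead assay after 16 h compound exposure of THP-1 cells; compounds (final up to 57.5 uM) added 1 h before LPS (250 ng/mL) and ATP (1.25 mM) stimulation; lower signal means less secretion.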
# DT40 TDP1 no CPT – qHTS for Inhibitors of human tyrosyl-DNA phosphodiesterase 1 (TDP1): qHTS in cells in absence of CPT. AID 686978, 2013. Potency, µM (titrated, usually from 46.2 µM), without a hit: at the top dose activity change, negative = growth inhibition, usual class: inhibitors. 420,000 tested, 15% active. DT40 Tdp1-/- hTDP1 cells, no CPT, ATP luminescence, 48 h; further: potency means the concentration at half of the fitted maximal effect; on the % scale 0 is the no-effect control and ±100 the full control effect; nearly all actives have a fitted effect of over 55% in size
#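 Chicken DT40 Tdp1-/- cells stably complemented with human TDP1 were seeded at 400 cells/well with DMSO in place of 20 nM camptothecin. After compound pinning, cells grew at least 48 hr at 37 °C; viability read by CellTiter-Glo luminescence.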
# * = called active by the depositor; i = inactive; u = inconclusive; x = not tested or not shown. Rows were chosen to be rich in hits. Some 19% of all compounds tested hit in one or more screens of this group. Unless noted, the call rests on the fitted dose curve; in most records, active means well fitted curve in the direction sought with a large enough effect; inconclusive means small, poorly fitted or top-dose-only effect, or another doubt; inactive means no such curve, though single readings can be large; an effect the other way counts as inactive or inconclusive.
SMILES,TGFb SMAD3 inh,DT40 TDP1 CPT,S-ASM inh,HepG2 viability,IL1B secr inh,DT40 TDP1 no CPT
COc1ccc(F)cc1C(=O)C1CCCN(Cc2cnc(N3CCCC3)s2)C1 (stereo unspecified),-1%,-2%,3%,-4%,26,-20%
NC(=O)c1ccc(NC(=O)CSc2nnc(-c3ccncc3)n2Cc2ccco2)cc1,2%,17%,6%,-12%,17,-6%
Cc1ccc(-n2cnc3cc(C(=O)NCCC4=CCCCC4)ccc32)c(C)c1,u,u,x,-56%,x,u
COc1cccc(CNc2nnnn2C)c1,1%,0%,3%,5%,-8,-5%
Cc1ccc(NC(=O)C(C)N2C(=O)C3CC=C(Cl)CC3C2=O)cc1 (stereo unspecified),9%,-14%,-1%,-9%,8,12%
CC(C)CCn1cnc2c(sc3nc4c(cc32)CSC(C)(C)C4)c1=O,u,u,3%,-3%,12,16µM*
COc1ccc(CCNC(=O)c2c[nH]c3ccc(F)cc3c2=O)cc1OC,-4%,u,-1%,-9%,0,13µM*
COc1ccc(CN2CCC2(C)C(=O)NCc2ccc3c(c2)OCO3)c2ccccc12 (stereo unspecified),u,23µM*,x,-28%,12,u
Cc1cccc(Cn2c(SCc3ccc(C(=O)NCc4ccccc4F)cc3)nc3ccncc32)c1,u,u,x,-29%,x,23µM*
CCCC1=Nc2cc(C(=O)NCCN3CCOCC3)ccc2Sc2ccccc21,-7%,-26%,-1%,-10%,6,1%
O=C(COc1cccnc1[N+](=O)[O-])NCCc1ccc(Cl)cc1Cl,-13%,-6%,1%,-2%,u,u
CC(=O)Nc1ccccc1-c1nc2ccccc2n(CC(=O)Nc2cccc(C)c2C)c1=O,18%,-23%,x,-6%,x,-8%
CCOc1ccccc1CNC(=O)c1ccc(N2Cc3ccccc3Oc3ncccc32)s1,u,u,x,-24%,x,15µM*
c1cc2[nH]snc2c2nc(C3CC3)nc12,u,18µM*,13%,-61%,-86*,13µM*
CC(C)CN(C(=O)COC(=O)C12CC3CC(CC(C3)C1)C2)c1c(N)n(Cc2ccccc2)c(=O)[nH]c1=O,3%,u,12%,3%,3,10µM*
Cc1cc(C)c(S(=O)(=O)c2ccccc2F)c(=O)[nH]1,45%,4%,1%,0%,10,15%
C[C@H](CO)N1C[C@H](C)[C@@H](CN(C)C(=O)Nc2ccc3c(c2)OCO3)Oc2ccc(NC(=O)CCN3CCOCC3)cc2C1=O,11%,4%,5%,0%,13,-3%
CCn1c(SCC(=O)NCc2ccco2)nnc1-c1ccc(N(C)C)cc1,-23%,-11%,x,-26%,x,-17%
C=CCSc1nsc(NC(=O)Nc2ccc(F)cc2)n1,6.3µM*,18µM*,u,-38%,-88*,3.3µM*
CC(=O)c1cccc(CN2CCCC(C(=O)Nc3ccc(-c4ccco4)cc3)C2)c1 (stereo unspecified),-4%,15µM*,6%,-9%,-18,u
CCN(CC)CCCNC(=O)CC1Oc2ccc(C)cc2NC1=O (stereo unspecified),9%,-9%,4%,-11%,44,-4%
O=C(Nc1ccc(Cl)cc1)N1CCOC12CCCCC2,9%,-5%,3%,0%,-6,3%
CCCC(=O)NCCCc1nc2ccccc2n1C(C)C,-4%,u,5%,-12%,17,15µM*
CCOC(=O)c1ccc(NC(=O)c2ccc3c(c2)NC(=O)c2ccccc2S3)cc1,-28%,-19%,x,-25%,x,0%
CCOc1ccc(S(=O)(=O)Nc2ccc(C(=O)N3CC(C)OC(C)C3)cc2)cc1 (stereo unspecified),u,u,4%,-6%,8,-22%
SMILES,TGFb SMAD3 inh,DT40 TDP1 CPT,S-ASM inh,HepG2 viability,IL1B secr inh,DT40 TDP1 no CPT
COc1ccc(-c2csc(N(CC3CCCO3)C(=O)c3ccco3)n2)cc1 (stereo unspecified),-16%,21µM*,-3%,-22%,-15,21µM*
CC(C)(C)C(Cn1ccnc1)NC(=O)c1ccc2nc(C3CC3)oc2c1 (stereo unspecified),1%,-10%,3%,20%,i,-5%
COc1ccc(N(CC(=O)NCc2ccco2)C(=O)CNS(=O)(=O)c2ccc(Cl)cc2)cc1,-14%,-18%,0%,24%,-16,-15%
Cc1cc(C)c(S(=O)(=O)N2CCN=C2c2ccccc2)c(C)c1,-7%,u,-2%,0%,20,16µM*
NC(N)=N/N=C/c1cccc([N+](=O)[O-])c1O,-1%,11%,-4%,-1%,0,-5%
COCC(=O)Nc1cc([N+](=O)[O-])ccc1C,16%,23µM*,3%,-25%,-5,u
C=CCn1c(SCC(=O)c2ccc(O)c(O)c2)nnc1-c1cccc(C)c1,-11%,16µM*,-4%,-2%,-17,18µM*
Cc1ccc(Cn2c(C)c(C(=O)NCc3cccc(C(F)(F)F)c3)sc2=O)cc1,-27%,-1%,x,-8%,-24,1%
CC(NC(=O)Cn1ccc2cc(S(=O)(=O)N3CCCCCC3)ccc21)c1ccccc1 (stereo unspecified),-36%,u,x,-21%,x,18µM*
CCOC(=O)c1c(-c2ccc(C)o2)csc1NC(=O)CN(C)CC(=O)Nc1ccc(C)cc1,-6%,u,-8%,-53%,30,u
Cc1ccccc1/C=C/c1nc2ccccc2c(=O)[nH]1,1%,16µM*,2%,-22%,35,u
O=c1oc2ccccc2c2oc3cc(O)c(O)cc3c12,u,-5%,-2%,-39%,74,-4%
O=C(CSc1nnc(-c2ccncc2)n1Cc1ccco1)N1c2ccccc2Sc2ccc(Cl)cc21,17%,15µM*,-2%,1%,-74*,-21%
Cc1ccc(/C=C/c2nc3ccccc3c(=O)[nH]2)cc1,-7%,u,36%,-6%,-11,u
Cc1nn(C)c(Cl)c1CN1CCCC(C(=O)Nc2cccc(-n3cccn3)c2)C1 (stereo unspecified),6%,12µM*,5%,-17%,-9,u
Cc1nc2scc(C)n2c(=O)c1S(=O)(=O)Nc1ccc(N2CCOCC2)cc1,-1%,-9%,1%,-6%,25,u
